This is an account of results in the supplement of paper PMC10600219.

Structures can show the parent of a compound that is named as a salt. The full ranking holds about 2,800 compounds; the median of “cell viability relative to vehicle” is about 1.1, and the lowest 2% start at about 0.19. The entries come from a sample that favours the lowest values as a whole.

The assay deals with NCI-H2228 parental. The experiment in a line: cell viability relative to vehicle (fraction of vehicle); NCI-H2228 is an ALK-positive lung cancer line and DTP means drug-tolerant persister; higher = less growth inhibition. The note with it: 100 nM; treatment time 6 days. In a few lines:
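Values give cell viability as a fraction of vehicle-treated cells. Parental and drug-tolerant persister NCI-H2228 cells (persisters made with 1000 nM of a targeted drug for 13 days) were exposed in 384-well plates to the 3114-agent TargetMol anti-cancer compound library at 100 nM, with DMSO as vehicle. ATP was then read after 6 days by the CellTiter-Glo 3D Cell Viability Assay.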
For `C[C@H]1CCC/C=C/[C@@H]2C[C@H](O)C[C@H]2[C@H](O)/C=C/C(=O)O1` [Brefeldin A], the cell viability amounted to 0.0967.

As to `C/C(=C\c1csc(C)n1)[C@@H]1C[C@@H]2O[C@@H]2CCC[C@H](C)[C@H](O)[C@@H](C)C(=O)C(C)(C)[C@@H](O)CC(=O)O1` [Epothilone A], the cell viability stood at 0.0991.

Take `C/C=C(\C)C(=O)N[C@@H](c1ccccc1)[C@@H](O)C(=O)O[C@H]1C[C@@]2(O)[C@@H](OC(=O)c3ccccc3)[C@@H]3[C@]4(OC(C)=O)CO[C@@H]4C[C@H](O)[C@@]3(C)C(=O)[C@H](OC(C)=O)C(=C1C)C2(C)C` [Cephalomannine]: the cell viability was found to be 0.129.

Turning to `C/C(=C\c1csc(C)n1)[C@@H]1C[C@@H]2O[C@]2(C)CCC[C@H](C)[C@H](O)[C@@H](C)C(=O)C(C)(C)[C@@H](O)CC(=O)O1` [Epothilone B], the cell viability came to 0.141.

In the case of `O=C(CBr)c1ccc(O)cc1` [PTP Inhibitor I], the cell viability turned out to be 1.01.

Consider `CC(C)[C@]12O[C@H]1[C@@H]1O[C@]13[C@]1(O[C@H]1C[C@H]1C4=C(CC[C@@]13C)C(=O)OC4)[C@@H]2O` [Triptolide], for which the cell viability was 0.121.

Regarding `CC1(C)C(C(=O)Nc2ccc(S(=O)(=O)c3ccc(NC(=O)C4C(C)(C)C4(C)C)cc3)cc2)C1(C)C`, the cell viability stood at 0.839.

On to `CC(=O)OC12COC1CC(O)C1(C)C(=O)C(O)C3=C(C)C(O)CC(O)(C(OC(=O)c4ccccc4)C21)C3(C)C` (stereo not given) [10-Deacetylbaccatin III], for which the cell viability was 1.13.

As for `Oc1cc(O)cc(/C=C/c2ccc(O)cc2O)c1` [Oxyresveratrol], the cell viability turned out to be 0.982.

Consider `Cc1c([C@H](C)[C@@H]2NC[C@@H](C)C[C@H]2O)ccc2c1C[C@H]1[C@H]2CC=C2C[C@@H](O)CC[C@@]21C` [Veratramine], for which the cell viability came to 1.12.

Turning to `CC(=O)O[C@H]1C(=O)[C@@]2(C)[C@H]([C@H](OC(=O)c3ccccc3)[C@]3(O)C[C@H](O)C(C)=C1C3(C)C)[C@]1(OC(C)=O)CO[C@@H]1C[C@@H]2O` [Baccatin III], the cell viability came out at 0.968.

Regarding `CN(C(=O)/C=C/c1ccoc1)[C@@H]1CC[C@@]2(O)[C@H]3Cc4ccc(O)c5c4[C@@]2(CCN3CC2CC2)[C@H]1O5` [Nalfurafine hydrochloride], the cell viability amounted to 0.993.

On to `CCc1c2c(nc3ccccc13)-c1cc3c(c(=O)n1C2)COC(=O)[C@]3(O)CC` [7-Ethylcamptothecin], for which the cell viability stood at 0.054.

On to `N#Cc1c(Oc2cccc(OS(=O)(=O)CCCC(F)(F)F)c2)cccc1C(F)(F)F`, for which the cell viability came out at 1.01.

As for `C[C@]12CC[C@H](O)C[C@H]1CC[C@@H]1[C@@H]2CC[C@]2(C)[C@@H](c3ccc(=O)oc3)CC[C@]12O` [Bufalin], the cell viability was found to be 0.423.

For the compound `COc1cc([C@@H]2c3cc4c(cc3[C@@H](O)[C@H]3COC(=O)[C@H]23)OCO4)cc(OC)c1O` [4'-Demethylepipodophyllotoxin], the cell viability came to 0.402.

Take `COc1ccc(/C=C2\CCCN=C2c2cccnc2)c(OC)c1` [GTS 21 dihydrochloride]: the cell viability is 1.13.

Turning to `Clc1ccc(C(OCCN2CCCCC2)c2ccccc2)cc1` (stereo not given) [Cloperastine hydrochloride], the cell viability turned out to be 1.15.

For the compound `COc1cc([C@@H]2c3cc4c(cc3[C@H](O)[C@H]3COC(=O)[C@H]23)OCO4)cc(OC)c1O` [4'-Demethylpodophyllotoxin], the cell viability amounted to 0.68.

As to `Clc1ccc(OC[C@H]2CCN2)cn1` [Tebanicline hydrochloride], the cell viability came out at 1.12.

Turning to `C[C@@]12C[C@@H](c3ccoc3)OC(=O)[C@@H]1CC[C@]1(C)[C@H]2[C@@H]2C=C[C@@]1(O)C(=O)O2` [Columbin], the cell viability was found to be 1.06.

In the case of `CC[C@@]1(O)C(=O)OCc2c1cc1n(c2=O)Cc2cc3ccccc3nc2-1` [(S)-(+)-Camptothecin], the cell viability was found to be 0.0882.

Consider `COc1ccc(/C=C/c2cc(OC)cc(OC)c2)cc1` [Trimethoxystilbene], for which the cell viability is 1.05.

Turning to `O=C(O)CCCCCCCCCO` [10-Hydroxydecanoic Acid], the cell viability came to 1.17.

With `CN[C@@H](Cc1c[nH]c2ccccc12)C(=O)O` [Abrine], the cell viability worked out at 1.08.

For `Cn1c(CCCCCCC(=O)NO)nc2cc(N(CCCl)CCCl)ccc21` [Minomustine], the cell viability came out at 1.12.

With `C[C@H](Nc1ncnc2[nH]cnc12)c1nc2ccc(F)cc2c(=O)n1-c1ccccc1` [Acalisib], the cell viability amounted to 1.02.

`CC(=O)OC(C)(C)/C=C/C(=O)[C@](C)(O)[C@H]1[C@H](O)C[C@@]2(C)[C@@H]3CC=C4[C@H](C[C@H](O)C(=O)C4(C)C)[C@]3(C)C(=O)C[C@]12C` [Cucurbitacin B]: the cell viability was 0.223.

Regarding `C=C1CC[C@H]2[C@@H](/C=C(\C)C(=O)[C@@]3(O)C[C@H](C)[C@H](O)[C@@H]3[C@@H]1O)C2(C)C` [Lathyrol], the cell viability stood at 1.09.

In the case of `CC1(C)C(=O)N(c2ccc(C#N)c(C(F)(F)F)c2)C(=O)N1CCCCO`, the cell viability is 1.27.

Regarding `C[C@H]1CCC2N(C1)C[C@H]1C3CC4[C@@H](CC(=O)C5C[C@@H](O)CC[C@@]54C)C3CCC1[C@]2(C)O` (stereo not given in full) [Peiminine], the cell viability was 1.12.

With `Cn1c(COP(=O)(NCCBr)NCCBr)cnc1[N+](=O)[O-]` [Evofosfamide], the cell viability is 1.15.

As for `CN1[C@H]2C[C@H](OC(=O)[C@H](CO)c3ccccc3)C[C@@H]1[C@@H](O)C2` [Anisodamine], the cell viability turned out to be 1.1.

For the compound `O=C(O)CNC(=O)C1C(=O)N(C2CCCCC2)C(=O)N(C2CCCCC2)C1=O` [Daprodustat], the cell viability is 1.04.

On to `CC(C)[C@H](N)C(=O)N1CCC[C@H]1B(O)O` [Talabostat mesylate], for which the cell viability is 0.987.
